# Reference: PubChem BioAssay (NCI)
# This is part of a sample that, as a whole, favours compounds with a hit. Of some 83,000 tested, about 20% had one in any assay.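 Values shown are percent growth following 48 h exposure of cells in 96-well plates to a single concentration of compound; below 10 was considered active.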 Calls of active or inactive are those of the source.
# Test system: OVCAR-4 ovarian
# Assay: NCI-60 one-dose screen, 48 h (100 = growth as untreated, 0 = no growth, -100 = all killed)
# Settings: 10 µM unless noted
# Description: Growth inhibition of the OVCAR-4 human tumor cell line is measured as a screen for anti-cancer activity. Cells are grown in 96 well plates and exposed to the test compound for 48 hours. Compounds are tested at a single concentration, which is 10^-5 M for most compounds. The reported endpoint is percent growth (GI% or GIPRCNT), where numbers from 0 - 100% represent growth inhibition, and numbers from -100% - 0 represent cell death. For example, a value of 40 represents 60% growth inhibition. A value of 0 means no net growth occurred over the course of the experiment. A value of -40 indicates 40% of cells at the beginning of the experiment died by the end of the experiment. A value of -100 means all cells are dead at the end of the experiment.
# NCI-60 Human Tumor Cell Lines Screen was performed using the standard one-dose NCI protocol, which is described in more detail at https://dtp.cancer.gov/discovery_development/nci-60/default.htm.
# Compounds with GIPRCNT values below 10 were considered active. Activity score was based on GIPRCNT using the following formula: […]
# Score is 0 for GIPRCNT values of 100 or above, 50 for GIPRCNT values of 0, and 100 for GIPRCNT values of -100.
row,SMILES,growth
1,Cn1cc(-c2cc3nc(-c4cn(C)c5ncccc45)cc(N)n3n2)c2cc(Cl)ccc21,-16.5% (active)
2,COc1ccc(C(=O)/C=C/c2ccc(Cl)c(Cl)c2)cc1S(N)(=O)=O,34.6% (inactive)
3,CC12CC[C@@H]3[C@]4(C)COC(c5cn[nH]c5-c5ccc(Cl)cc5)O[C@@H]4CC[C@@]3(C)[C@@H]1CC(C1=CCOC1=O)O2 (stereo not given in full),39.5% (inactive)
4,COc1ccc(-c2ccnc(SCc3cc4cc(Cl)ccc4[nH]c3=O)n2)cc1,10.1% (inactive)
5,C=C1CCC2C3(C)COC(c4cc(F)cc(F)c4)OC3CCC2(C)C1CC(O)C1=CCOC1=O (stereo not given),53.1% (inactive)
6,Cn1cc(-c2cc(N)n3nc(-c4c[nH]c5ccccc45)cc3n2)c2cccnc21,28.4% (inactive)
7,COc1cc2c(c(OC)c1OC)C(=O)CC(c1cccc(NC(=O)c3cc(N)ccc3Cl)c1)O2 (stereo not given),52.7% (inactive)
8,CC12CC[C@@H]3[C@]4(C)COC(c5cn[nH]c5-c5cccc(Br)c5)O[C@@H]4CC[C@@]3(C)[C@@H]1CC(C1=CCOC1=O)O2 (stereo not given in full),25.4% (inactive)
9,Cn1cc(-c2cc(N)n3nc(-c4cn(C)c5ccc(Cl)cc45)cc3n2)c2ccccc21,111% (inactive)
10,CC(=O)OC[C@@]1(C)C2CC[C@]3(C)C(CC=C4C5CC(C)(C)CC[C@]5(C(=O)Nc5cccc(C)c5)CC[C@]43C)[C@@]2(C)C[C@@H](OC(C)=O)[C@@H]1OC(C)=O (stereo not given in full),38.6% (inactive)
11,N#Cc1c(-c2ccccc2Cl)cc(-c2c[nH]c3ccccc23)[nH]c1=O,69.6% (inactive)
12,CN(C)c1ccnc(CNCCSC2(c3ccc(C(F)(F)F)cc3)c3ccccc3C=Cc3ccccc32)c1,13% (inactive)
13,COc1cc(NC(=O)c2cccc(C3CCc4c(cc(OC)c(OC)c4OC)O3)c2)cc(OC)c1OC (stereo not given),31.6% (inactive)
14,C[C@H]1CN(C(=O)c2ccc3c(NNC(=O)c4ccncn4)nc4cc(F)c(F)cc4n23)CCN1,34.7% (inactive)
15,COc1cc(/C=C/C(=O)c2ccccc2)ccc1Oc1nc(Nc2ccc(F)cc2)nc(N(C)C)n1,27.7% (inactive)
16,CN1CCN(c2ccc(C(=O)/C=C/c3cc(C(F)(F)F)cc(C(F)(F)F)c3)cc2)CC1,-23.8% (active)
17,COc1c(F)ccc(C(=O)Nc2ccc3nc(NC(=O)C4CCCN(S(=O)(=O)C5CC5)C4)sc3c2)c1F (stereo not given),38.5% (inactive)
18,O=C(c1ccccc1)c1ccc2nc(-c3cccc(Cl)c3)[nH]c2c1,114% (inactive)
19,O=C(Cn1c(/C=C/c2cccc([N+](=O)[O-])c2)nc2ccccc2c1=O)Nc1ccccc1,98% (inactive)
20,CC(C)CSc1nc(NCCc2c[nH]c3ccccc23)c(C#N)c(-c2ccc(Cl)cc2)n1,78.3% (inactive)

row,SMILES,growth
1,CN(C)c1ccnc(CNCCSC2(c3ccc(C(F)(F)F)cc3)c3ccccc3CCc3ccccc32)c1,13.9% (inactive)
2,O=C1CC(Sc2n[nH]c(-c3ccncc3)n2)C(=O)N1c1ccc(Br)cc1 (stereo not given),110% (inactive)
3,CCCCCCCS(=O)(=O)N1CCCC(C(=O)Nc2nc3ccc(NC(=O)c4ccc(F)c(OC)c4F)cc3s2)C1 (stereo not given),29.8% (inactive)
4,COc1c(F)ccc(C(=O)Nc2ccc3nc(NC(=O)C4CCCN(S(=O)(=O)c5ccc(Cl)cc5)C4)sc3c2)c1F (stereo not given),86.2% (inactive)
5,COc1ccc(-c2ccnc(SCc3cc4ccccc4[nH]c3=O)n2)cc1OC,-2.39% (active)
6,COc1cc2oc(-c3cccc(C(=O)Nc4ccc(Cl)cc4)c3)cc(=O)c2c(OCC(=O)N[C@@H](Cc2ccccc2)C(=O)O)c1OC,104% (inactive)
7,S=C(Nc1ccc(OCc2nc3ccccc3[nH]2)cc1)NC1CCCCC1,102% (inactive)
8,CC(=O)c1c(N)c(C#N)cn1-c1ccc(Cl)cc1Cl,106% (inactive)
9,CCCCSc1nc(NCCc2c[nH]c3ccccc23)c(C#N)c(-c2ccc(OC)cc2)n1,67.2% (inactive)
10,OCNc1ccc(-n2cnc3cc(-c4ccc(O)cc4)ccc32)cc1C(F)(F)F,55% (inactive)
11,O=C(NN1C(=O)/C(=C/C=C/c2ccc([N+](=O)[O-])o2)SC1=S)c1cccc(O)c1,-100% (active)
12,S=C(NCCc1ccccc1)Nc1ccc(OCc2nc3ccccc3[nH]2)cc1,108% (inactive)
13,COc1c(F)ccc(C(=O)Nc2ccc3nc(NC(=O)C4CCCN(S(=O)(=O)c5ccc(C(F)(F)F)cc5)C4)sc3c2)c1F (stereo not given),69.1% (inactive)
14,CCCCSc1nc(Nc2ccc(S(N)(=O)=O)cc2)c(C#N)c(-c2ccc(Cl)cc2)n1,2.66% (active)
15,COc1ccc(C(SCCNCc2cc(N(C)C)ccn2)(c2ccccc2)c2ccccc2)cc1,22.3% (inactive)
16,Cc1cc(=O)oc2cc(OCCCOc3ccc(/C=C/C(=O)Nc4ccccc4N)cc3)ccc12,40.9% (inactive)
17,Cc1ccc(Cc2cnc(NC(=O)c3ccc(/C=C4\SC(=S)N(C)C4=O)cc3)s2)cc1,48.2% (inactive)
18,CCC(C)(C)c1ccc(OCCCCN2CCN(c3ccncc3)CC2)cc1,56% (inactive)
19,O=C(Cn1nc(-c2ccccc2)ccc1=O)N/N=C/c1ccc(N2CCOCC2)cc1,93.9% (inactive)
20,N/C(=N\N=C\c1ccc([N+](=O)[O-])cc1)c1c(N)nc(=S)[nH]c1-c1ccc(Cl)cc1Cl,111% (inactive)
